Hit rate of the full screen: of about 310,000 compounds, about 14,000 (4.5%) showed an effect of 50% or more. Effects have a minus sign here. The sample as a whole holds a higher share of strong results than the screen did.
Target: human ether-à-go-go-related gene (hERG) potassium channel (human, UniProt Q12809)
Test: primary screen, population patch clamp on CHO cells stably expressing hERG; higher = less effect of the substance
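Further: peak tail current of the secondary pulse compared with the same well before compound.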

human ether-à-go-go-related gene (hERG) potassium channel, sequence (Q12809 whole entry, looked up): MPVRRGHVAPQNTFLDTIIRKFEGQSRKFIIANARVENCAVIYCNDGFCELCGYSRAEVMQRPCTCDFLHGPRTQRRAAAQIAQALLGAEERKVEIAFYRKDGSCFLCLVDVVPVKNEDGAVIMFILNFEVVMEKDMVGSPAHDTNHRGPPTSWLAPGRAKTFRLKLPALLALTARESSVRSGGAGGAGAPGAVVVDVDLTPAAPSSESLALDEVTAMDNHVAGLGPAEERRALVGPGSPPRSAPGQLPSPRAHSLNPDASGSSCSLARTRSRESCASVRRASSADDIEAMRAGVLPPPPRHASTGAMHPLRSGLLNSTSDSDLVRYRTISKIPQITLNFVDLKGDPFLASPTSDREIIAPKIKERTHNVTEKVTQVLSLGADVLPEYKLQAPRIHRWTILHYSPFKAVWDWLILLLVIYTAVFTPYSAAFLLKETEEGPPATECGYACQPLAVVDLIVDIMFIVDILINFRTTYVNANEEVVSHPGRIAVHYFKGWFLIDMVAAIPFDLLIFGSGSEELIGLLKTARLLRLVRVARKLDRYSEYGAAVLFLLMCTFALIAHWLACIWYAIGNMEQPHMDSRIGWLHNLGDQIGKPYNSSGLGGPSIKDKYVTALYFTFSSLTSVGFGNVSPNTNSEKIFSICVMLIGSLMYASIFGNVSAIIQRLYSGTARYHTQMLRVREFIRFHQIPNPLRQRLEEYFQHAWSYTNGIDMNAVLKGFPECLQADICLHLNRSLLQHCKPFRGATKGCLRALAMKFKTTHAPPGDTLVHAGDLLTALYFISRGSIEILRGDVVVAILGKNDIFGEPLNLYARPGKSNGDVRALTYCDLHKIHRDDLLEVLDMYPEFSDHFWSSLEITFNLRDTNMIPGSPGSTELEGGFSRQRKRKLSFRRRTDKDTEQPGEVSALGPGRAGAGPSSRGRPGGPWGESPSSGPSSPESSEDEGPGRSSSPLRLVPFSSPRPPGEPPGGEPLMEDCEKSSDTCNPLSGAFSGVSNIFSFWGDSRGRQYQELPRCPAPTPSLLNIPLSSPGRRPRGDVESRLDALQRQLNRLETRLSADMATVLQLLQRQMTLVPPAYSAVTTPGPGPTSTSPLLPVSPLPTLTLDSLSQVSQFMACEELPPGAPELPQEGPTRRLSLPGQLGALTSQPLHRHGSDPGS

SMILES | hERG current change (%, negative = inhibition) at 10uM
COc1ccc(/C=C/C2=CCN(Cc3ccc(OC)cc3)CC2)cc1.Cl | -72.3%
C=CCn1cccc(C(=O)Nc2cc(OC)ccc2OC)c1=O | 1.46%
N#Cc1cc2c(=O)n3ccccc3nc2n(CCCN2CCOCC2)c1=O | -24.3%
CN(CC(=O)Nc1ccc(N2CCOCC2)cc1)CC(=O)Nc1cccc(C#N)c1 | -13.9%
CCOC(=O)CC(NS(=O)(=O)Cc1ccccc1)c1ccc(C)cc1 (stereo not shown) | -5.46%
CCOC(=O)N1CCN(CC(=O)Nc2ccc(F)cc2)CC1 | -82%
COc1ccccc1OCc1cc(C(=O)N2CCN(C)C(c3ccccc3)C2)no1 (stereo not shown) | -61.1%
CCOC(=O)c1ccc(NC(=O)C2CCN(S(=O)(=O)c3c(C)nn(C)c3C)CC2)cc1 | -28.3%
Cc1ccc(NS(=O)(=O)c2ccc(NC(=O)N3CCCCC3)cc2)cc1 | 8.78%
O=c1c2ccccc2[nH]c(=S)n1CCCN1CCOCC1 | 8.73%
CC(C)(C)OC(=O)NNc1c2ccccc2nc2ccccc12 | -27.7%
CCc1ccc(N(CC(=O)NC2CCCC2)S(=O)(=O)c2c(C)noc2C)cc1 | -7.76%
COc1ccccc1N1CCN(C(=O)c2cc(-c3ccccc3)on2)CC1 | 8.22%
Cc1ccc2[nH]c(=O)c(CN(CCO)C(=O)N(C)C)cc2c1 | 5.5%
COc1ccc(-n2c(CNCCc3ccc(C)cc3)nc3ccccc3c2=O)cc1 | -32.8%
COc1ccc2nc(SCCN(C)C)[nH]c2c1.Cl | 12.3%

SMILES | hERG current change (%, negative = inhibition) at 10uM
O=C(c1cc(F)ccc1F)C1CCCN(Cc2cccc(Cl)c2)C1 (stereo not shown) | 4.01%
O=C(Cc1ccccc1)N1CCN(CC2CC=CCC2)CC1 (stereo not shown) | -3.05%
O=C(c1ccco1)N1CCN(c2ncccn2)CC1 | -18.2%
CCc1ccc(NC(=O)C2CCN(c3ncnc4c3nc3n4CCCCC3)CC2)cc1 | -6.35%
CCOC(=O)c1c(NC(=O)c2ccco2)n(C2CCCCC2)c2nc3ccccc3nc12 | -35.6%
CCOc1ccc(C2=Nn3cnnc3SC2)cc1 | -14.8%
C/C(N)=C(/C#N)C(=O)CSc1nn(-c2ccc(Cl)cc2)c(=S)s1 | 12.9%
CCOc1cccc(CN2CCCC(N3CCN(c4cccc(Cl)c4)CC3)C2)c1O (stereo not shown) | -58.7%
CCN(CC)CCn1c(N)nc2ccccc21.Cl | 15.4%
CC(C)NC(=O)CSc1nc2[nH]ncc2c(=O)[nH]1 | 15.6%
CC(NC(=O)C1CCN(S(=O)(=O)c2ccc3c(c2)NC(=O)CO3)CC1)c1ccccc1 (stereo not shown) | -7.39%
C/C=C/c1ccc(OCCCCOc2ccccc2C(C)=O)c(OC)c1 | -12.1%
Cn1c(CC(=O)NNC(=O)c2ccc(F)cc2F)nc2ccccc21 | -7.56%
CN(C)c1nc(OCCNC(=O)Nc2ccccc2)nc(N2CCCCC2)n1 | 0.123%
O=C(Nc1ccccc1F)NC1CCN(Cc2nnnn2Cc2ccc(F)cc2)CC1 | -69.2%
